# This is one part of a sample in which hits are shown more often than they occur.
# Dicer processing = human Dicer pre-microRNA cleavage inhibition; z-score at 25 µM; cat-ELCCA pre-miR-21 Dicer processing, chemiluminescence; active compounds read high; AID 1347074; Q9UPY3; actives 6% (n = 47,000); in the data active = z-score above about 3, passing the limit was not always enough;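 also: plate controls were vehicle for no effect and no enzyme for full effect; higher signal means more uncleaved substrate so more Dicer inhibition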
# Target sequence (Q9UPY3 whole entry, looked up): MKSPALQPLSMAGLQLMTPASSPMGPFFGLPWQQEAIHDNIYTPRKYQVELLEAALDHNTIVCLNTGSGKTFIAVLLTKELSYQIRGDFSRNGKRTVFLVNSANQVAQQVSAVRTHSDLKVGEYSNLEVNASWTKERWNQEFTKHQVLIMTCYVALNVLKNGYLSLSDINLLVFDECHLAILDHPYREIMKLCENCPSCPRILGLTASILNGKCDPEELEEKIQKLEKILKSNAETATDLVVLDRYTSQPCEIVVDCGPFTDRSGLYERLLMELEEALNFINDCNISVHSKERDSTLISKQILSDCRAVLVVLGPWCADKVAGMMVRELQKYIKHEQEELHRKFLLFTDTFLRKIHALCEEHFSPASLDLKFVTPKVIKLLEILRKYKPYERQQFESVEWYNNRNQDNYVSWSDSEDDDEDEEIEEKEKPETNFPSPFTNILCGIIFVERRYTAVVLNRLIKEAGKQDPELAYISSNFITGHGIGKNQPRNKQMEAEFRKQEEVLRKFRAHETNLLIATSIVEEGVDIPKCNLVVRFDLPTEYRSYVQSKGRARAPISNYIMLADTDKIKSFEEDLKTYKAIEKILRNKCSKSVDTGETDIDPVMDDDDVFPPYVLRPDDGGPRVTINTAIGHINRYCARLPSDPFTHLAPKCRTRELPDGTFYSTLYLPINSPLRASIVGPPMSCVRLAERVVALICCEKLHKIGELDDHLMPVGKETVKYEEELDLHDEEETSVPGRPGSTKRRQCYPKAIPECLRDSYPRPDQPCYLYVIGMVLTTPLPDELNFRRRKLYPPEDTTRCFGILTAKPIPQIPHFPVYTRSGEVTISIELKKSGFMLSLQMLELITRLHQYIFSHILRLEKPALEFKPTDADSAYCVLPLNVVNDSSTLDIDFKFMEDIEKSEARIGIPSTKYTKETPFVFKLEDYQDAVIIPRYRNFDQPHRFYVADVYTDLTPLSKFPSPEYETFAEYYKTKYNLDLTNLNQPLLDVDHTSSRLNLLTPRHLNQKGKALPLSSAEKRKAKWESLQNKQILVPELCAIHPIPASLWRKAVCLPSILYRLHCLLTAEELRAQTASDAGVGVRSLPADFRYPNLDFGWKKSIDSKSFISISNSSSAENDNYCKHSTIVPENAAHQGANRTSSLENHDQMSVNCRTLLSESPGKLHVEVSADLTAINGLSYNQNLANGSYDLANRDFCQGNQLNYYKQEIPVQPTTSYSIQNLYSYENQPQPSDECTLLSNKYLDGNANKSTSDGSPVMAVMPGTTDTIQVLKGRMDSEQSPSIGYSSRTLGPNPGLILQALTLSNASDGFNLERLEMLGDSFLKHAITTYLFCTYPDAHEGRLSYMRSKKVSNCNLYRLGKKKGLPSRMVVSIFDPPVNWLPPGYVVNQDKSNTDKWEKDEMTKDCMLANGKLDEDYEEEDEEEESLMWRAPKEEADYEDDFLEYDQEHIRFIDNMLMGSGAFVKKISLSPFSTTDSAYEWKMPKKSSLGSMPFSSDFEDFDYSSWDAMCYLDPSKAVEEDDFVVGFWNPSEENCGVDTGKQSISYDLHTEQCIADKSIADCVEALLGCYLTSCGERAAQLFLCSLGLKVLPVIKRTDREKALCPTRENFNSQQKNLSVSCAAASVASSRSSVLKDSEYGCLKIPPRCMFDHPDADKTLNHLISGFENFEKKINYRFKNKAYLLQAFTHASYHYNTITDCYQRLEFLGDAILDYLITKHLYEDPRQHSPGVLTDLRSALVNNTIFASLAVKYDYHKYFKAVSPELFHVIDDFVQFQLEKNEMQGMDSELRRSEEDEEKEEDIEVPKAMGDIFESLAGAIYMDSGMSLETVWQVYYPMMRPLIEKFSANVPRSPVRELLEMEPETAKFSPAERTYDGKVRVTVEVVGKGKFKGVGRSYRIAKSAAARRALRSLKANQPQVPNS
# * hit, by the source's call.
SMILES,Dicer processing
COc1ccc(C(N)=O)c(Cl)c1OC,-0.97
CCOC(=O)c1sc(SCc2ccccc2)c2c1CC(c1ccc(OC)cc1)C/C2=N\O (stereo unspecified),-1.25
COCCCN1C(=O)C(=O)/C(=C(\O)c2ccc3c(c2)CC(C)O3)C12C(=O)N(C)c1ccccc12 (stereo unspecified),0.99
CN1CCCC12NCCc1c2[nH]c2ccccc12 (stereo unspecified),1.65
Cc1cc(C)nc(SCC(=O)n2c(C)c(C)c3ccccc32)n1,1.34
N#C/C(=C\NCc1ccccn1)S(=O)(=O)c1ccc(Cl)cc1,-0.88
COCCOC(=O)C1=C(C)NC2=C(C(=O)CC(c3ccccc3)C2)C1c1cccc(OC)c1OC (stereo unspecified),7.2*
CSc1nc(C)nc(N/C=C(\C#N)S(=O)(=O)c2ccc(C)cc2)n1,-2.19
CSc1nn(CSc2c(Cl)cccc2Cl)c(=S)s1,0.25
N/C(CS(=O)(=O)Cc1cccc(C(F)(F)F)c1)=N\O,2.25
CCn1cc(C(=O)OC)c(=O)c2cc(C(F)(F)F)ccc21,0.29
CN(C)c1ccc(-c2nc3cc(N)ccc3o2)cc1,3.41*
O=C(Nc1cc2ccccc2s1)NC1Cc2ccccc2C1,-0.16
O=C(Nc1cc(C(F)(F)F)ccc1Cl)C(Cl)Cl,5.02*
OCn1nnn(-c2ccccc2)c1=S,0.35
COc1ccc(S(=O)(=O)NCCNC(=O)N2CCOCC2)cc1,-0.42
CCOC(=O)C(C(=O)NCC1CCCO1)C1CCCCC1 (stereo unspecified),3.97*
Cc1ccc(NC(=O)Nc2ccc(C(F)(F)F)cc2)cc1NS(C)(=O)=O,6.26*
CCOc1ccc(/C(O)=C2/C(=O)C(=O)N(CCCOC)C23C(=O)N(C)c2ccccc23)cc1 (stereo unspecified),2.46
COc1ccccc1NC(=O)CSc1cc(C(F)(F)F)cc(C(F)(F)F)c1,23.3
CN(C)CCN1C(=O)C(=O)/C(=C(/O)c2ccccc2)C1c1ccc(Br)cc1 (stereo unspecified),0.89
CCOC(=O)C1=C(C)N=C2SC(CC)C(=O)N2C1c1ccc(OC)c(OC)c1 (stereo unspecified),-0.55
CC1=C(C)CC2C(=O)N(c3ccc(F)cc3F)C(=O)C2C1 (stereo unspecified),1.34
CCCCCn1c(SCC(=O)Nc2ccc(C(C)C)cc2)n[nH]c1=O,1.66
c1csc(-c2nnc(N3CCOCC3)c3ccccc23)c1,0.89
SMILES,Dicer processing
COc1ccc(-n2cnc3ccccc3c2=O)cc1,0.4
COc1ccc2oc(-c3ccc(C)c(N)c3)nc2c1,2.12
CCOC(=O)c1c(C)n(-c2ccc(N(C)C)cc2)c2ccc(O)cc12,6.63*
Cc1cc(NNS(=O)(=O)c2ccc(Cl)cc2)nc2c1c(C)nn2C,4.42*
CC[n+]1c(C)n(-c2ccccc2)c2ccccc21,9.97*
CCOC(=O)CCN1C(=O)c2ccccc2C1=O,0.31
CCOC(=O)CSc1nc(C)cc(C)c1C#N,-0.01
CCOC(=O)Cc1n[nH]c(=O)[nH]c1=O,-0.76
Cc1ccc(C)n1-c1ccc(-n2c(C)ccc2C)cc1,-0.06
Cc1cc(C)c(C(=O)CC2(O)C(=O)Nc3ccc(Cl)cc32)c(C)c1 (stereo unspecified),4.62*
CC(=O)OCC12COC(c3ccccc3OC(C)=O)C(C(C)=CC1C)C2C (stereo unspecified),1.9
CCCCOC(=O)C1C2C=CC3(CN(Cc4ccccc4)C(=O)C13)O2 (stereo unspecified),0.77
CC(C)(C)c1ccc(C(=O)NC(=O)Nc2cc(C(F)(F)F)cc(C(F)(F)F)c2)s1,1.37
Cc1nc(-c2ccc(Oc3ncc(C(F)(F)F)cc3Cl)cc2)no1,-0.42
COc1cc(/C=C2\CCCCC2=O)cc(OC)c1OC,-2.7
Cc1cc(NNC(=O)Nc2cccc(Cl)c2)nc2c1c(C)nn2C,0.59
CC1CCN(c2nc3ccccc3nc2SCC(=O)N2CCOCC2)CC1,3.86*
O=C(NCC1CCCO1)C1Sc2nnc(-c3ccccc3)n2NC1c1ccc(F)cc1 (stereo unspecified),-0.07
COc1ccc(C2Oc3c(OC)cccc3C3CC(c4cc(C)ccc4O)=NN32)cc1O (stereo unspecified),2.62
OC(c1ccc(C(F)(F)F)cc1)c1cccc(C(F)(F)F)c1 (stereo unspecified),-1.11
Cc1ccc(-n2cccc2)c(NC(=O)c2c(-c3c(Cl)cccc3Cl)noc2C)c1,0.7
O=C(c1ccco1)c1cn(CC(=O)N2CCOCC2)c2ccccc12,1.18
COc1ccc(Cl)cc1NC(=O)Nc1nnc(C2CC2)s1,-0.31
CCOc1ccccc1C1C(C#N)=C2N=C(N)c3ccccc3N2C2=C1C(=O)CC(C)(C)C2 (stereo unspecified),1.26
CCOc1ccc(C2/C(=C(\O)c3ccc(C)cc3)C(=O)C(=O)N2CCCOC)cc1 (stereo unspecified),-1.43
SMILES,Dicer processing
Nc1ccc(Oc2ccc3nc(-c4ccc(N)cc4)[nH]c3c2)cc1,0.25
CC(=O)C1=NN(c2ccccc2)/C(=C2\C(=O)N(c3ccccc3)N=C2C)S1,0.58
CC(C)(C)C(=O)/C(C#N)=C/c1c(Cl)cccc1Cl,-0.78
CC(C)CCNc1nc2c(c(=O)[nH]c(=O)n2C)n1CCO,1.35
CCOC(=O)c1c(NC(=O)c2ccco2)sc2c1CCC(C)C2 (stereo unspecified),3.27*
O=C(NNC(=S)Nc1cc(C(F)(F)F)cc(C(F)(F)F)c1)c1ccc[nH]1,0.45
Cc1ccc(C2CC(=O)c3c(S(C)=O)sc(C#N)c3C2)cc1 (stereo unspecified),3.65*
COCCCNC1=C(C#N)C(=O)NC(c2ccc(O)c(OC)c2)S1 (stereo unspecified),1.31
CCOC(=O)C1=C(C)NC2=C(C(=O)CCC2)C1c1cccc(Br)c1 (stereo unspecified),-0.86
COCCOC(=O)c1c(C)oc2ccc(OCC(=O)c3ccc(Br)cc3)cc12,-0.46
O=C1CC(c2ccco2)CC2=C1C(c1cccnc1)n1c(nc3ccccc31)N2 (stereo unspecified),0.79
CS(=O)(=NS(=O)(=O)c1ccc(Cl)cc1)c1ccccc1 (stereo unspecified),-1.29
Cc1cc2nc(-c3cccc(N)c3C)oc2cc1C,3.03*
O=C(O)c1ncc(C(F)(F)F)cc1Cl,1.21
Cc1cccc(OCC(O)Cn2c[n+](C)c3cc(C)c(C)cc32)c1 (stereo unspecified),2.01
COc1ccc(OC(C)C(=O)Nc2ncn[nH]2)cc1 (stereo unspecified),0.52
Cc1ccc(-c2nc(-c3ccc(OCC(F)(F)F)nc3)no2)cc1,-1.44
Cc1cc(Nc2ccccc2)c2ccccc2n1,1.49
O=C1NC(c2ccccc2OCc2ccccc2)Nc2sc3c(c21)CCCC3 (stereo unspecified),4.34
CC1(C)CC(=O)C2=C(C1)Nc1cc3c(cc1C2c1ccc(F)cc1)OCO3 (stereo unspecified),1.81
N#Cc1c(Oc2ccc(Cl)cc2)ccc([N+](=O)[O-])c1Oc1ccc(Cl)cc1,-2.41
COc1cccc(C2CC(c3ccccc3)=NN2C(=O)CCCC(=O)O)c1OC (stereo unspecified),0.83
COc1ccc(CNCc2ccc3c(c2)OCO3)cc1OC,-0.8
Cc1sc2c(c1C)C(=O)/C(=C\Nc1ccccc1Cl)S(=O)(=O)N2C,4.78*
N#CC(=Nc1ccccc1)C1=C(O)c2ccccc2C1=O,-0.66
SMILES,Dicer processing
Cn1c(=O)c2c(nc(NCCCO)n2Cc2ccc(Br)cc2)n(C)c1=O,2.13
O=C(Nc1cnc2ccccc2c1)c1ccncc1,3.15*
O=C(c1cnn2c(C(F)F)cc(-c3ccccc3)nc12)N1CCCc2ccccc21,-1.5
CNC(=O)Nc1ccc(C(C)(C)C)cc1Cl,5.14*
COc1ccc(Nc2nc(N)nc(CN3CCCCC3)n2)cc1,-1.05
COc1cc(C2NC(=O)c3c(sc4c3CCCC4)N2)cc(OC)c1OC (stereo unspecified),-0.42
COc1ccc2c(c1)c(C(=O)CNc1nccs1)c(C)n2C,6.63
COCCN1C(=O)C(=O)/C(=C(\O)c2ccc(OC)c(C)c2)C12C(=O)N(C)c1ccccc12 (stereo unspecified),3.23*
CC(C)(C)C(=O)NCC1COc2ccccc2O1 (stereo unspecified),18.6
CCOC(=O)C1CCN(S(=O)(=O)c2sc3ccc(Cl)cc3c2C)CC1,-0.13
COc1ccccc1OCCSc1nc(C)cc(C)n1,1.28
COc1ccc(-c2cc(-c3ccccc3O)[nH]n2)cc1,4.58*
O=C1CCCC2=C1C(c1ccc(F)cc1)C1C(=O)c3ccccc3C1=N2 (stereo unspecified),-0.85
CSC(N)=Nc1cc(C)c(C)cc1C,1.39
S=C(Nc1ccc(Cl)cc1)SCc1c(Cl)cccc1Cl,0.19
